Hits are enriched below; roughly 2.2% of the tested compounds scored in any of these assays.
uPA generation – inhibitors of cell surface uPA generation. AID 540303. cell surface uPA generation assay, qHTS. Potency, µM (top dose mostly 38.3 µM), without a hit: top-dose activity change, negative = inhibition, hits mostly inhibitors. 330,000 compounds, 0.31% hits; active means well fitted inhibition curve with a large enough effect; inconclusive means small, poorly fitted or top-dose-only effect; inactive means no such curve, though single readings can be large or run the other way; tested in mouse RAW 264.7 cells; further: potency means the concentration at half of the fitted maximal effect; on the % scale 0 is the no-effect control and ±100 the full control effect; nearly all actives have a fitted effect of over 55% in size
GLP-1R inv ag – acts as inverse agonist at human GLP-1 receptor; Potency, µM (highest dose often 38.3 µM), inactives show at the top dose activity change, negative = inhibition, hits mostly inhibitors; AID 624417; P43220; HEK293 GLP-1R CRE-luciferase, luminescence, 24 h; GLP-1R form is constitutively active; 410,000 compounds, 1.6% hits; further: potency means the concentration at half of the fitted maximal effect; on the % scale 0 is the no-effect control and ±100 the full control effect; nearly all actives have a fitted effect of over 55% in size
Target sequence (P43220 whole entry, looked up): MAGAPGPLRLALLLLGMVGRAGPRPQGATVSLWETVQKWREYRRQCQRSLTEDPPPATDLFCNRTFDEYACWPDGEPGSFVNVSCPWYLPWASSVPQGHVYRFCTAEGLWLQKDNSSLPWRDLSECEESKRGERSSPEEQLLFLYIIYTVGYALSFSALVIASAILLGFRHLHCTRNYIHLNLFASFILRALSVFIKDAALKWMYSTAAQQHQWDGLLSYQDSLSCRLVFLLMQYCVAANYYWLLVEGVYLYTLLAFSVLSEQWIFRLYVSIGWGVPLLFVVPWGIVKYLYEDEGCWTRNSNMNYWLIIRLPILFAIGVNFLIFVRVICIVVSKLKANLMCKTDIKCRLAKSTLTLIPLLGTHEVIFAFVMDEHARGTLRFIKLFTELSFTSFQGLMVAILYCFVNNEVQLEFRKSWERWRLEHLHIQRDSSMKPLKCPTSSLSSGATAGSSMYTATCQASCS
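Using stably transfected HEK293 (constitutively active GLP-1R, cAMP-luciferase reporter), compounds were incubated 24 hr and luciferase measured by luminescence.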
GLP-1R agonist – GLP-1 receptor (human) agonism | P43220 | 380,000 compounds, 0.007% hits | AID 624172 | HEK293 GLP-1R CRE-luciferase, luminescence, 4-6 h; cells express a hypersensitive GLP-1R form | Potency, µM (series often up to 45.6 µM), for inactives: at the highest dose activation, actives largely listed as activators; further: potency means the concentration at half of the fitted maximal effect; % of control where 0% means no effect
Mm-Cpn inhibitor – blocks the Methanococcus maripaludis chaperonin Mm-Cpn; Potency, µM (series often up to 76.9 µM), for the others: top-dose activity, negative = inhibition, actives largely listed as inhibitors; purified Mm-Cpn ATPase, ADP Transcreener TR-FRET; AID 504842; 330,000 compounds, 0.031% hits; further: potency means the concentration at half of the fitted maximal effect; on the % scale 0 is the no-effect control and ±100 the full control effect; nearly all actives have a fitted effect of over 80% in size
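ATPase read-out: TR-FRET ADP immunoassay (anti-ADP Eu cryptate vs ADP-d2), ex 320 nm, em 590/665 nm; signal drops as ADP forms. Enzyme 25 nM, ATP 10 uM, 30 min at 37°C after 10 min compound preincubation.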
GLP1R cytotox – cytotoxic in the GLP-1 receptor inverse agonist counter-screen; 410,000 compounds, 0.13% hits; Potency, µM (series often up to 38.3 µM), for the others: at the highest dose activity change, negative = inhibition, actives largely listed as inhibitors; AID 624418; HEK293 cAMP-luciferase reporter cells, luminescence, 24 h;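 further: loss of luciferase light is scored as toxicity; potency means the concentration at half of the fitted maximal effect; on the % scale 0 is the no-effect control and ±100 the full control effect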
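Compound-treated cells are incubated 24 hr at 37 deg C under 5% CO2 after a 12 hour attachment period, then luciferase detection reagent is added and luminescence is measured following 12 min at room temperature; lowered signal indicates toxicity.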
CCT chaperon mod – modulators of cytosolic chaperonin (CCT/TRiC) activity. purified chaperonin ATPase assay, HTRF ADP detection, 30 min. 360,000 compounds, 0.3% hits. activity change, % (test concentration not listed), hits read low; in the data active means activity change below about -30%; further: on the % scale 0 is the no-effect control and ±100 the full control effect
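Nucleotide hydrolysis assay: TRiC at 20–40 nM final (set by batch activity) with 10 uM ATP, 30 min at 37 °C, in presence of 76 uM compound. Detection by competitive ADP HTRF, 30 min ambient.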
* = called active by the depositor; ? = inconclusive; / = no result given; [ ] = another dose, or the depositor's remark. Unless noted, the call rests on the fitted dose curve; in most records, active means well fitted curve in the direction sought with a large enough effect; inconclusive means small, poorly fitted or top-dose-only effect, or another doubt; inactive means no such curve, though single readings can be large; an effect the other way counts as inactive or inconclusive.

SMILES	uPA generation	GLP-1R inv ag	GLP-1R agonist	Mm-Cpn inhibitor	GLP1R cytotox	CCT chaperon mod
Nc1ccccc1Nc1cc(-c2cccc(Cl)c2)nn1-c1ccccc1	8%	10µM*	-30%	2%	-27%	-1
CCn1cc(C(=O)NCCc2ccccc2)c(=O)c2cc(S(=O)(=O)N(C)C3CCCCC3)ccc21	/	6%	0%	/	14%	/
CN(C)C(=O)CN1C(=O)NC2(CCCc3ccccc32)C1=O (stereo not drawn)	2%	-5%	5%	1%	7%	-2
O=C(N/N=C/c1c(Cl)cccc1Cl)c1n[nH]c2c1CCCC2	-23%	?	-3%	0%	-23%	0
COc1cc(/C=C/C(=O)OCC(=O)N2c3ccccc3CC2C)cc(OC)c1OC (stereo not drawn)	10µM*	?	4%	1%	2%	-1
COc1ccc2c(CNCCc3ccc(SC)cc3)c(C(=O)O)n(Cc3ccc(F)cc3)c2c1	/	2%	1%	/	5%	/
CC(C)(C)c1ccc(C(=O)CCCN2CCC(OC(c3ccccc3)c3ccccc3)CC2)cc1	/	/	8%	/	/	/
CC1(C)CCC[C@]2(C)C(CS(=O)c3ccccc3)=C(C=O)CC[C@@H]12 (stereo partly drawn)	-6%	2.8µM*	10%	/	-13%	2
CN(CCC#N)c1ccc(C=C(C#N)c2ccc(Br)cc2)cc1	/	10µM*	27%	/	?	0
Cc1ccc(CNC(=O)CO/N=C/c2ccc(C(C)(C)C)cc2)cc1	0%	?	-3%	2%	-21%	0
Cc1cccc(Oc2nc(-c3ccccn3)nc3ccccc23)c1	1%	1.3µM*	15%	-8%	?	2
O=[N+]([O-])c1ccc(Sc2cccc3cccnc23)c([N+](=O)[O-])c1	10µM*	?	0%	1%	3.2µM*	-1
Cc1ccc(S(=O)(=O)c2ncccc2N)cc1	7%	6%	-9%	?	0%	-2
COc1ccc(NC(=O)c2nc(S(C)(=O)=O)ncc2N(Cc2ccc(C)cc2)Cc2ccco2)cc1Cl	/	-12%	/	/	-14%	/
COC(=O)N/N=C/c1cn(CCCOc2ccccc2)c2ccccc12	-4%	10µM*	4%	2%	7%	-1
CCCCNC(=S)NNC(=O)CCn1nc(C)c(Br)c1C	/	0%	8%	0%	5.6µM*	-1
CNCCC=C1c2ccccc2CCc2ccccc21	19%	6.3µM*	11%	-3%	-18%	0
O=C(NCCCCc1ccccc1)c1cccc(NC(=O)C2CCC2)c1	2%	14%	8%	/	14%	-1
CCOC(=O)N1CCN(CC(=O)Nc2sc(CC)cc2C(=O)c2ccc(OC)cc2)CC1	8%	5.6µM*	18%	0%	-26%	1
Cc1cc2sc3ccc(C#CC4(O)CCCCC4)cc3c(=O)c2cc1C	10µM*	?	-8%	/	1%	0
COc1ccccc1NC(=O)NNC(=O)COc1ccc2ccccc2c1	-9%	?	-2%	-1%	-3%	-1
Fc1cccc(CSc2nc(NCCc3ccccc3)c3ccccc3n2)c1	/	9%	/	/	2%	/
O=C(C1COc2ccccc2O1)N1CCN(c2ccccc2O)CC1 (stereo not drawn)	-19%	-28%	4%	-1%	2%	2
Cc1ccc(S(=O)(=O)n2cc(-c3ccccc3)c3ccccc32)cc1	1.1µM*	?	17%	1%	5%	-31*
CC(C)CN(CC(C)C)C(=O)c1cccc(S(=O)(=O)N2CCc3ccccc32)c1	5%	?	6%	-1%	?	0
SMILES	uPA generation	GLP-1R inv ag	GLP-1R agonist	Mm-Cpn inhibitor	GLP1R cytotox	CCT chaperon mod
Cc1nn(-c2ccccc2)c2nc(C3CC3)cc(C(=O)Nc3cccc(F)c3)c12	/	5.6µM*	/	/	-22%	/
CCC(C)c1ccccc1NC(=O)COC(=O)c1ccc2[nH]c3c(c2c1)CCCC3 (stereo not drawn)	-8%	5.6µM*	-8%	0%	8%	-2
COc1cccc(CNC(=O)Cn2nc3c(cc2=O)CCCC3)c1OC	/	1%	/	/	23%	/
Cc1cccn2c(=O)c3cc(C(=O)NCc4ccccc4)c(=N)n(CCOCCO)c3nc12	/	18%	8%	/	318%	/
O=c1c(-c2ccccc2)coc2c(CN3CCCC3)c(O)ccc12	/	-3%	-14%	45µM*	-8%	-3
COc1cccc(C(=O)NCCc2csc(-c3ccc(Cl)cc3)n2)c1	/	?	/	/	-6%	/
O=C(OCC(=O)N(Cc1ccccc1)Cc1ccccc1)c1ccccc1O	-10%	?	11%	-2%	0%	0
CNC(=S)N/N=C/c1ccccc1Cl	-9%	?	1%	-2%	?	-1
O=C1c2ccccc2-c2onc3ccc(NCc4ccco4)c1c23	-6%	?	15%	?	11µM*	-2
CCOc1ccc(NC(=O)c2cccc(-n3cnnn3)c2)cc1	/	4%	-2%	1%	2%	-2
CCOc1ccc2nc(N(Cc3cccnc3)C(=O)c3ccco3)sc2c1	/	-3%	/	/	2%	/
Cc1ccc(-c2nc(NCCCN(C)C)c3ccccc3n2)cc1	/	10µM*	0%	/	-16%	-2
O=C(OCC(=O)N(CCc1ccccc1)Cc1ccccc1)c1ccccc1NCCO	2%	10µM*	6%	-1%	-13%	1
CC(NC(=O)c1ccc(C(F)(F)F)cc1)C(c1ccccc1)N1CCOCC1 (stereo not drawn)	0%	-28%	19%	-4%	1%	0
Cc1nn2c(NC(C)C)c3c(nc2c1-c1ccccc1)CCC3	6%	10µM*	23%	0%	-8%	-1
Cc1cc(C(=O)N/N=C/c2ccc(OCc3ccccc3)cc2)c(C)o1	-5%	11µM*	15%	2%	-21%	2
Cc1ccc(CN(Cc2ccco2)C(=O)c2oc3cc(Br)ccc3c2C)cc1	/	?	/	/	9%	/
O=C(c1ccc(OC2CCN(Cc3ccccc3C(F)(F)F)CC2)cc1)N1CCCCC1	-2%	5µM*	-4%	-4%	?	-2
CCc1ccc2nc(NC(=O)C3CSC4(C)CCC(=O)N34)sc2c1 (stereo not drawn)	-7%	5.6µM*	12%	-1%	-17%	1

Screens (PubChem BioAssay)
